Screening results as filed in PubChem BioAssay.
Pf Dd2 inh – Plasmodium falciparum Dd2 growth inhibition; P. falciparum Dd2 growth, SYBR Green, 72 h; Potency, µM (series often up to 28.9 µM), usual class: inhibitors; 120,000 tested, 4.3% active; active = well fitted inhibition curve with a large enough effect; also: nearly all actives have a fitted effect of over 65% in size
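Readout: SYBR Green fluorescence, 485 nm excitation, 535 nm emission, after ~16 h lysis at 37C. Before that, Dd2-infected red cells (2.5% hematocrit) grew 72 h with compound, 29 uM top final concentration.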
Each line names hits and unclear results; the compound was inactive in the other large screens. The entries come from a sample that favours hits as a whole.

CS(=O)(=O)N[C@H]1C[C@H]2C(=O)Nc3ccc(-c4ccc(F)cc4F)cc3C(=O)N2C1	none
COc1ccc(C(=O)N2CCCC(n3cc(-c4nc(C(C)C)no4)nn3)C2)cc1 (stereo not drawn)	Pf Dd2 inh 13µM
COc1ccc(C2Cn3nnc(C(=O)N4CCN(C(=O)c5ccccc5F)CC4)c3CO2)cc1 (stereo not drawn)	none
COc1ccc(C(=O)N2C[C@@H](Oc3cccnc3)C[C@H]2C(=O)NC2CC2)cc1F	none
O=C(c1ccc(N2CC3CC(C2)[C@H]2CCCC(=O)N2C3)nc1)N1CCc2ccccc2C1 (stereo partly drawn)	none
CCOc1ccc(CNC(=O)c2cc3c(=O)n(C)c4ccccc4c3s2)cc1	none
Cc1noc(-c2ccc(C(C)(C)C)cc2)c1C(=O)NCc1cc(F)cc(F)c1	Pf Dd2 inh 10µM
CCCCC(=O)N1CCc2cc(OC)c(OC)cc2C1COc1ccc(C(=O)OCC)cc1 (stereo not drawn)	Pf Dd2 inh 11µM
Cc1ccc(CN[C@@H]2CO[C@H](CNC(=O)C3CC3)[C@H]2O)cc1	none
CCOC(=O)C1=C(C)N=C2SC=C(CC(=O)NCc3ccco3)N2C1c1cccc(OC)c1OC (stereo not drawn)	none
Cn1ccnc1C(=O)NC1CCc2nnc(C3CC3)n2CC1 (stereo not drawn)	none
Cc1cc(C2CC(C(=O)NCCc3ccccc3)CN(C(=O)C3CC3)C2)ccc1F (stereo not drawn)	none
O=C(Cn1nc2c(cc1=O)CCCC2)Nc1ccc(N2CCCS2(=O)=O)cc1	none
COc1ccccc1CCC(=O)N1CC2CC(C1)[C@H]1CCCC(=O)N1C2 (stereo partly drawn)	none
Cc1ccc(-n2ncc(C(=O)NCc3ccc4c(c3)OCO4)c2C2CCN(C(=O)OC(C)(C)C)CC2)cc1C	none
CCC(NCc1cn(CCC(N)=O)c2ccccc12)c1cccs1 (stereo not drawn)	none
O=C(c1ccc(OC2CCN(C(=O)C3CC3)CC2)nc1)N1CCOCC1	none
CCCCCSc1nnc2c(n1)[nH]c1c(C)cccc12	Pf Dd2 inh 3.98µM
CNC(=O)[C@@H]1C[C@H](Oc2cccnc2)CN1C(=O)CC1CCCCC1	none
COc1cccc(-c2nc(C3CC(=O)N(c4ccc(C)cc4)C3)no2)c1OC (stereo not drawn)	none
COCCNC(=O)c1cnc2cc(C)nn2c1	none
COCc1nnc(NC(=O)C2c3ccccc3C(=O)N(CC(C)C)C23CCCC3)s1 (stereo not drawn)	Pf Dd2 inh 5.6µM
Cc1cc(N2CCN(Cc3nc(-c4cccc(Cl)c4)no3)CC2)cc(C)n1	Pf Dd2 inh 10µM
O=C1CCCCC(C(=O)N2CCc3ccccc3C2)N1 (stereo not drawn)	none
O=C(c1ccco1)N1CCC[C@H](n2c(=O)n(CC3CC3)c3cccnc32)C1	none
Cn1ccc(NC(=O)[C@@H]2C[C@@H](c3ccc(F)cc3)N(Cc3ccccc3)C2)n1	Pf Dd2 inh 13µM
Cc1cccc(-n2ncc(C(=O)NCc3ccco3)c2C2CCN(C(=O)OC(C)(C)C)CC2)c1	Pf Dd2 inh 11µM
Cc1ccsc1C(=O)N1CCC(c2noc(-c3cnccn3)n2)C1 (stereo not drawn)	none
COc1ccc(S(=O)(=O)N2CCC(C)(C(=O)O)CC2)cc1	none
COc1cccc([S+](=O)([O-])N2CC(Oc3ccc(F)cc3F)C2)c1	none
Cn1cc(CN2CCCC23CCN(c2ccnc4c(C(F)(F)F)cccc24)CC3)cn1	none
CN1CCC(NCC2(COc3cccnc3)C[C@@H](O)[C@@H](O)C2)CC1 (stereo partly drawn)	none
COc1cc(-c2cc3c(nc2-c2ccccc2)nc(C(=O)NCCN(C)C)n3C)ccn1	none
Cn1nc(-c2ccccc2F)c2cc(C(=O)NCc3cccc(Cl)c3)sc21	none
COCCNC(=O)C[C@@H]1O[C@H](CNC(=O)Nc2ccccc2)[C@@H](O)[C@H]1O	none
Cc1ccc(C)c(N2CCN(C(=O)CCC(=O)Nc3ccc4nc(N5CCCCC5)cc(C)c4c3)CC2)c1	none
CC(=O)NC1CC2(CCN(C(=O)Cc3cnc[nH]3)CC2)c2ccccc21 (stereo not drawn)	none
CCOc1ccccc1NC(=O)c1c(NC(=O)COc2ccccc2)sc2c1CCCC2	none
Cc1ccccc1NC(=O)Cn1c(-c2ccc(Cl)cc2)nc(C)c(CCO)c1=O	none
CCOc1ccc(CC(=O)N[C@@H]2CN(S(C)(=O)=O)C[C@H]2CN(C)C)cc1	none
COc1cccc(-c2ccc3c(N)c(C(=O)Nc4ccc(C)c(F)c4)sc3n2)c1	none
CN1C[C@@H](NC(=O)Nc2ccc(F)cc2)C[C@H]1c1nc(-c2ccccn2)no1	none
O=C1NCCCCCCN[C@H]2C[C@H](C(=O)N3CCc4ccccc4C3)C[C@@H]12	Pf Dd2 inh 6.31µM
CNc1nccc(N2CCC(CC(=O)NCCCN(C)C)CC2)n1	none
O=C(c1ccccn1)N1CCC2(CC1)CC(Cc1nc(-c3cnccn3)no1)CCO2 (stereo not drawn)	none
O=C1C2CN([S+](=O)([O-])c3ccccc3)CCC2OCCN1Cc1ccccc1 (stereo not drawn)	none
O=C(NC[C@H]1Cn2ccnc2CO1)C1CCCC1	none
Cc1c(Cl)cccc1-c1ccc(/C=C(\C#N)c2nc3ccccc3[nH]2)o1	none
Cn1nccc1C(=O)N1CCC(Oc2nccnc2N2CCOCC2)C1 (stereo not drawn)	none
O=C(Nc1ccccc1F)N1CCC(CCNC(=O)C2(c3ccccc3)CC2)CC1	none
NC1CC(c2cc(NCCc3cn4ccsc4n3)ncn2)C1 (stereo not drawn)	none
O=C(CSc1ncc(CO)n1Cc1ccccc1)Nc1nc2ccccc2s1	none
COc1ccc(NC(=O)C2CCN(S(=O)(=O)c3cc(-c4noc(C)n4)ccc3C)CC2)cc1	Pf Dd2 inh 6.3µM
Cn1nccc1CN1CCC2(CC(c3cccc(C(F)(F)F)c3)=NO2)C1 (stereo not drawn)	none
Cc1ccc2c(c1)N1C(=O)OC[C@@H]1CCN(Cc1cccc(Cl)c1)C2	none
COc1ccccc1Nc1ncc2c(n1)CN([S+](=O)([O-])c1ccccc1)CCN2	none
COc1ccc2nc(C[C@@H]3C[C@@H](C(C)C)[C@H](CNC(=O)C4CCCCC4)C=C3C)[nH]c2c1	Pf Dd2 inh 12.6µM
CCc1ocnc1C(=O)N1CCCC(c2[nH]ncc2-c2ccc(F)cc2)C1 (stereo not drawn)	none
CCCN[C@H]1C[C@@H](Cc2cc(COc3ccccc3)on2)C1(C)C	none
CCC1Oc2ccc(NC(=O)Cc3ccc(F)cc3)cc2CN(Cc2ccc(Cl)cc2)C1=O (stereo not drawn)	none
N#Cc1cccc(CN[C@H]2[C@H](O)[C@H](O)C[C@@H]2c2ccc(N3CCOCC3)nc2)c1	none
CC(C)NC(=O)N[C@H]1C[C@@H](Cc2cc(-c3ccccc3)on2)C1(C)C	none
Clc1ccc(CNc2nc3ccccc3c3nc(-c4cccnc4)nn23)cc1	none
O=C(c1ccc2c(c1)OCO2)N1CCCCC1c1nnc2n1CCNC2 (stereo not drawn)	none
O=C(CCC[C@@H]1[C@H]2CCCN3CCC[C@@H](CN1C(=O)c1cccnc1)[C@@H]23)N1CCCCC1	none
Cc1ccc(NC(=O)CC2Nc3cc(C)c(C)cc3NC2=O)c(C)c1 (stereo not drawn)	Pf Dd2 inh 3.2µM
COCC(=O)NC1CCC12CCN(C(=O)COc1ccc(F)cc1)CC2 (stereo not drawn)	none
CCCN(C(=O)c1cc2c(=O)[nH]c3ccc(C)cc3c2s1)c1ccc(CC)cc1	none
Cn1cc(S(=O)(=O)N2CCCC(C)(c3ccccc3)C2)cn1 (stereo not drawn)	none
CCCc1ccc(S(=O)(=O)N2CCN(C3CCN(CCC(C)C)C3=O)CC2)cc1 (stereo not drawn)	Pf Dd2 inh 5.62µM
CCS(=O)(=O)Nc1ccc(C2(C(=O)NCc3cccnc3)CCCCC2)cc1	none
COCCn1c(=O)c2c(n1Cc1ccccc1)CN(Cc1ccc(C(C)C)cc1)CC2	none
CC(C)C(=O)N1CC[C@H]2COC(=O)N2c2cc(F)ccc2C1	none
CC1(C(=O)O)CCN(C(=O)Cc2ccccc2)CC1	none
O=C(Nc1cccc(F)c1)N1CCOc2ccc(CN3CCc4ccccc4C3)cc2C1	Pf Dd2 inh 2µM
